Laboratory results: PubChem BioAssay (NCI)
About 83,000 compounds went through this panel and 20% of them were active in at least one assay; those are over-represented in the sample as a whole.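 Activity criterion: percent growth below 10, measured after cells in 96-well plates were exposed to a single compound concentration for 48 hours.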 A number with no mark means an inactive call. Activity calls are given as the source filed them.

How the values were obtained:
Test in all cases: NCI-60 one-dose screen, 48 h (100 = growth as untreated, 0 = no growth, -100 = all killed)
Conditions in all cases: 10 µM
[1] = system: SR leukemia
[2] = system: RPMI-8226 leukemia
[3] = system: OVCAR-8 ovarian
[4] = system: OVCAR-5 ovarian
[5] = system: OVCAR-4 ovarian
[6] = system: SK-OV-3 ovarian
[7] = system: IGROV1 ovarian
[8] = system: OVCAR-3 ovarian
[9] = system: HS 578T breast
[10] = system: NCI/ADR-RES ovarian

Structure (SMILES)	growth [1]	growth [2]	growth [3]	growth [4]	growth [5]	growth [6] [%]	growth [7]	growth [8]	growth [9]	growth [10]
Cc1ccc(NCCN(C)CC(C)O)c2c(=O)c3ccccc3sc12 (stereo not given)	2.49% (active)	19%	33.9%	61.8%	59.9%	54.9	38.4%	66.7%	55.2%	44.7%
COc1ccc(-c2n[nH]nc2-c2cc(OC)c3c(c2OC)OCO3)cc1	10.8%	25.1%	43%	44.2%	51.8%	52.7	45.3%	-11.5% (active)	-5.63% (active)	2.06% (active)
COc1cc(-c2nn(-c3ccc(NC(=O)NCCNS(=O)(=O)c4ccc(F)cc4)cc3)cc2-c2ccncc2)ccc1Cl	1.26% (active)	-21.6% (active)	9.18% (active)	27.1%	41.8%	18.1	27.3%	7.55% (active)	21.6%	79.2%
S=C(SSC(=S)N(c1ccccc1)c1ccccc1)N(c1ccccc1)c1ccccc1	92.6%	97.1%	89.8%	111%	113%	100	111%	102%	108%	105%
COc1ccc(Cc2cnc(N)nc2N)cc1OC	98.9%	102%	96.2%	100%	106%	96	112%	106%	105%	99.7%
c1ccc(/C(=N\Nc2ccc3ccccc3n2)c2ccccn2)cc1	-23.6% (active)	9.21% (active)	11.1%	51.1%	10.1%	20.5	2.49% (active)	22.1%	14.7%	11.4%
CCOC(=O)c1cc(C(=O)c2cc(OC)c(OC)c(OC)c2)n2ncc3ccccc3c12	23.1%	81.9%	78.5%	99.3%	83.8%	83.4	75.9%	47%	85.5%	63.6%
NS(=O)(=O)Oc1ccc(NC(=O)C2CCCCCC2)cc1	98.5%	102%	98.8%	98.4%	107%	99	103%	102%	108%	103%
CN(C)CCOc1cccc(NC2=C(Cl)C(=O)C(Nc3cccc(OCCN(C)C)c3)=C(Cl)C2=O)c1	-18.2% (active)	-46.9% (active)	-94.9% (active)	-53.9% (active)	-100% (active)	94.9	-76.6% (active)	-97.3% (active)	0.785% (active)	57.2%
O=C(CCNC(=O)c1nc(-c2ccccc2)n(-c2ccc(Cl)cc2)n1)NO	98.6%	103%	108%	96.4%	106%	92.4	102%	98.7%	107%	109%
CC(=O)[C@@]12O[C@](C)(c3ccccc3)O[C@@H]1CC1C3CCC4=CC(=O)CC[C@]4(C)C3CC[C@@]12C (stereo not given in full)	32.1%	47.6%	82.4%	88.5%	44%	99.7	70.7%	54.3%	86.2%	60.4%
COc1cc2cc(Oc3ccc(NC(=O)Nc4ccc(C(F)(F)F)cc4)cc3)c(C)nc2cc1OC	59.6%	52.7%	37.8%	92.9%	49%	38.8	71.9%	67%	70.9%	64.1%
CC(C)(C)OC(=O)N1CCc2c(sc3ncnc(N/N=C/c4ccc(Br)cc4)c23)C1	36.3%	19.1%	73.7%	77.6%	74%	75.7	61.1%	86.4%	73.9%	35.4%
CC(=O)Nc1ccc2c(c1)C(=O)c1cccc(C(=O)O)c1-2	123%	105%	106%	103%	108%	108	135%	118%	109%	107%
CC(C)(C)c1ccc(S(=O)(=O)N[C@H]2CC[C@H]3[C@@H]4CCc5cc(O)ccc5[C@H]4CC[C@]23C)cc1	20.5%	37.9%	50%	92.7%	51.4%	87	44.6%	37.3%	63.1%	46.4%
CS(=O)(=O)c1nccc(-c2c(-c3cccc(O)c3)nc3sccn23)n1	72.4%	91.5%	94.9%	99.3%	78.2%	95.6	117%	97%	93%	101%
O=C1c2ccccc2C(=O)c2c1ccc1c(=O)n(-c3ccccc3C(F)(F)F)nnc21	31.1%	18%	9.15% (active)	34.2%	1.52% (active)	69.9	-27.9% (active)	-17.6% (active)	73.1%	-16.4% (active)
COc1cc(Cc2cc(-c3ccccc3)n[nH]c2=O)cc(OC)c1OC	25%	53.5%	75.2%	93.1%	70.1%	71.2	63.3%	47.2%	68.2%	28.8%
COc1ccc(C(=O)N/N=C/c2cc(C(F)(F)F)ccc2Cl)cc1	102%	121%	102%	95.5%	91.7%	99.8	106%	108%	92.6%	90.9%
COc1ccc(/C=C2\CCCC3=C2NC(N)=NC3c2ccc(OC)c(OC)c2)cc1OC (stereo not given)	28.1%	15.2%	10.6%	74.4%	53.4%	44.1	57.1%	10.8%	87.9%	25.1%
S=c1cnc2ccccc2[nH]1	103%	100%	96.2%	104%	105%	96	97.2%	106%	91.5%	98.6%
C#C[C@]1(O)CCC2C3CCc4cc(OC5CCCC5)ccc4C3CC[C@@]21C (stereo not given in full)	15.1%	80.4%	81.3%	63.2%	92.9%	100	101%	96.4%	85.6%	87.6%
CCN(CC)CCCOc1cccc2c1C(=O)c1cccc(OCCCN(CC)CC)c1C2=O	3.15% (active)	18.6%	28.1%	55.8%	32.9%	41.5	25.8%	35%	58.4%	35.3%
Cc1cc(SC#N)cc(C(C)(C)C)c1O	86%	96.6%	99.9%	88.4%	96.1%	93.1	100%	95%	110%	104%
Cn1cnc([N+](=O)[O-])c1/C=C1\Oc2ccc(Br)cc2C1=O	33.9%	4.16% (active)	77.8%	105%	103%	89.9	87.1%	99.7%	103%	101%
COc1cc(C(=O)/C(C)=C/c2c[nH]c3ccccc23)cc(OC)c1OC	17.1%	49.9%	20.3%	53.3%	50.1%	29.9	18.8%	-8.19% (active)	44.9%	5.38% (active)
CNC(=O)c1cn2c3c(c(N4CCN(C)CC4)c(F)cc3c1=O)OC[C@@H]2C	90.6%	96.3%	106%	105%	94.1%	102	111%	107%	101%	102%
